Source: PubChem BioAssay
In the library only some 7% were active in any assay of this set; here they are far more common.
D3 antag: antagonists of human D3 dopamine receptor; P35462; D3R cells, DiscoveRx beta-arrestin luminescence, antagonist mode; active compounds read low; max response, negative = inhibition, %; actives 2.5% (n = 360,000); AID 652054; in the data active means max response below about -50%; inconclusive means no clear call, values can overlap the other calls; further: on the % scale 0 is the no-effect control and ±100 the full control effect
Target sequence (P35462 whole entry, looked up): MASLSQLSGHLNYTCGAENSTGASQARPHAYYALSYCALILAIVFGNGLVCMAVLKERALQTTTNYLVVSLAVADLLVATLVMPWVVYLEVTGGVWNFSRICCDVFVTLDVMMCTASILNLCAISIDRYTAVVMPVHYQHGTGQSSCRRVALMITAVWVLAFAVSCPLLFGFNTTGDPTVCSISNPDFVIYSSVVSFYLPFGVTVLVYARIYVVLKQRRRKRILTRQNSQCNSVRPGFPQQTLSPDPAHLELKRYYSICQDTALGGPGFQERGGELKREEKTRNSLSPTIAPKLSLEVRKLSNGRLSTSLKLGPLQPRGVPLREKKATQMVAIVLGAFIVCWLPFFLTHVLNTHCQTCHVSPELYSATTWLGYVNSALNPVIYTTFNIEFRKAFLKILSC
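Cells plated overnight at 1500 cells/well, then exposed to library compounds with dopamine controls for 90 minutes at 37 degrees C. DiscoveRx reagent added for 30–60 minutes at room temperature; luminescence read, quantitative HTS format.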
IL1B secr inh: blocks inflammasome-driven IL-1 beta release; THP-1 LPS/ATP IL-1B secretion, AlphaLISA, 16 h; active compounds read low; actives 4.7% (n = 360,000); activity change, % at 57.5 µM; in the data active means activity change below about -50%; inconclusive means mostly about -30% to -49%; further: on the % scale 0 is the no-effect control and ±100 the full control effect
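Secreted IL-1B measured by AlphaLISA bead assay after 16 h compound exposure of THP-1 cells; compounds (final up to 57.5 uM) added 1 h before LPS (250 ng/mL) and ATP (1.25 mM) stimulation; lower signal means less secretion.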
ATXN2 expr inh: inhibitors of ATXN2 expression | Potency, µM (series often up to 57 µM), without a hit: at the highest dose activity change, negative = inhibition, most hits filed as inhibitors | HEK-293 ATXN2-luciferase reporter, luminescence, 24 h | actives 0.72% (n = 360,000) | AID 1745845; further: potency means the concentration at half of the fitted maximal effect; on the % scale 0 is the no-effect control and ±100 the full control effect; nearly all actives have a fitted effect of over 55% in size
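qHTS (up to 57 uM final) was run with 24 h compound exposure of reporter cells at 37 °C. Each well was multiplexed: SteadyGlo luminescence measured ATXN2-luciferase expression after a fluorogenic Gly-Phe-AFC viability readout (25 uM final).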
S2 tox: viability counter-screen for ATXN expression inhibitors | Potency, µM (highest dose often 56.7 µM), usual class: cytotoxic | S2 cells (HEK-293 line with an ATXN2-luciferase reporter) viability, CellTiter-Fluor protease fluorescence, 24 h | actives 0.49% (n = 400,000) | AID 651635; further: potency means the concentration at half of the fitted maximal effect; nearly all actives have a fitted effect of over 40% in size
DRD3 agonist: agonists of human D3 dopamine receptor; P35462; D3R DiscoveRx beta-arrestin cells, luminescence, 90 min; max activation, %; actives 0.58% (n = 410,000); in the data active means max activation above about 30%; further: 0% is about no effect
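Agonist-mode cell screen: cells plated at 1500/well and incubated overnight at 37 °C, then exposed to library compounds for 90 min at 37 °C. Detection reagent was added for 30–60 min at room temperature, and luminescence was read.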
a7 integrin act: activates integrin-mediated alleviation for muscular dystrophy; actives 0.064% (n = 350,000); AID 624291; alpha7betagal myoblasts, beta-gal FDG fluorescence, 48 h; Potency, µM (top dose mostly 38.3 µM), for inactives: top-dose activation, usual class: activators;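 further: potency means the concentration at half of the fitted maximal effect; 100% = response of the positive control SU9516; nearly all actives have a fitted effect of over 60% in size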
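alpha7betagal+/- myoblasts (passage 13, 250/well) treated 48 h at 37C with compounds at 1:260 dilution of DMSO stock. Lysed, then beta-galactosidase activity read as FDG fluorescence (ex 480/em 540) after 30 min, with pre-read for autofluorescence.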
* marks the source's active call; other numbers are inactive results; i = inactive; ? = inconclusive; . = no result given; [ ] = remark or other dose. Unless noted, the call rests on the fitted dose curve; in most records, active means well fitted curve in the direction sought with a large enough effect; inconclusive means small, poorly fitted or top-dose-only effect, or another doubt; inactive means no such curve, though single readings can be large; an effect the other way counts as inactive or inconclusive.

SMILES	D3 antag	IL1B secr inh	ATXN2 expr inh	S2 tox	DRD3 agonist	a7 integrin act
CSCCNC(=O)c1ccc(OC2CCN(CCc3ccccc3)CC2)cc1	-79*	-27	.	i	-17	-40%
Cc1c(C)n(CC(O)CNCCO)c2ccccc12 (stereo not drawn)	6	-6	3%	i	1	18%
CN(C)c1cc(O)c(C(=S)Nc2ccccc2)c(N(C)C)c1	7	5	30%	i	8	-36%
COc1cc2c(cc1NC(=O)Cc1ccc(C)cc1)oc1ccccc12	9	-15	38%	i	-3	1.1µM*
CCN1CCN(C(=O)Cn2c(-c3cccs3)cc3cc(Cl)ccc32)CC1	.	.	-16%	?	6	.
Cc1ccc(-n2cc(CNCCc3cscn3)c(-c3ccc(F)cc3)n2)cc1	-15	-94*	?	?	-36	-47%
COc1ccccc1N1CCc2c(C)nc3c(OC)cccc3c21	5	-72*	-23%	?	0	-53%[7.66 µM]
COc1cc(C(C(=O)NC2CCCC2)N(C(=O)Cc2cccs2)C2CC2)cc(OC)c1OC (stereo not drawn)	-7	-2	-17%	i	-7	24%
NS(=O)(=O)c1ccc(N=Nc2ccc(=O)[nH]c2O)cc1	-102*	26	-31%	?	-16	20%
Cc1cccc(-c2nc3c4ccccc4nc(NCc4ccc(F)cc4)n3n2)c1	.	.	.	.	-14	.
CC1CCCN(C(=S)Nc2ccc(F)cc2)C1 (stereo not drawn)	-24	-13	-7%[11.3 µM]	i	-6	5%
CCOc1ccc(/C=C(\C#N)C(=O)NC2CC2)c(OCC)c1	6	-54*	-5%	i	-2	-18%
COC(=O)c1c(C)cccc1C1CN=NC12Cc1ccccc1C2=O (stereo not drawn)	-9	-90*	-4%	?	-8	-9%
CCNC(=O)c1ccc2c(c1)S(=O)(=O)c1ccccc1C2=O	-18	24	-2%	i	3	-14%
COc1cc(NC(=O)c2ccc(Br)cc2)c(OC)cc1NC(=O)c1ccccc1	17	-2	.	?	6	-18%
COc1ccc(S(=O)(=O)N(C)C[C@H]2Oc3c(NC(=O)Nc4ccc(C(F)(F)F)cc4)cccc3C(=O)N([C@H](C)CO)C[C@@H]2C)cc1	2	-61*	?	.	4	-39%
CC(C)(C=O)C1=CC(=O)c2ccccc2C1=O	-111*	-103*	16µM*	.	-28	-46%
CCOC(=O)Cc1nn(C(C)C)c(=O)c2ccccc12	11	18	-17%	i	5	-7%
Cc1nc(SCC(=O)NCC(F)(F)F)c2c(-c3cccs3)csc2n1	-4	0	.	i	0	4%
O=C(N/N=C/c1ccco1)c1cc([N+](=O)[O-])cc([N+](=O)[O-])c1	3	43	-9%	i	4	-11%
COc1ccc(Cn2c(C(=O)O)c(CNCc3cccs3)c3ccc(C)cc32)cc1	.	.	?	5µM*	1	.
CCCOC(=O)C(C)n1cnc2sc(C)c(C)c2c1=O (stereo not drawn)	40	1	.	i	0	6%
CCN(C[C@H]1N[C@@](Cc2ccccc2)(C(=O)OC)[C@H]2C(=O)N(Cc3ccccc3)C(=O)[C@@H]12)S(=O)(=O)c1ccc(-c2ccccc2)cc1	34	-5	10%	i	6	-1%
O=C(c1ccc2c(c1)N(Cc1c(F)cccc1Cl)C(=O)c1ccccc1S2)N1CCCC1	.	.	?	i	3	.
CCc1ccc(OCC(O)CN2CCN(c3ccccn3)CC2)cc1 (stereo not drawn)	-27	-1	?	?	24	-1%
CCOC(=O)c1c(NC(=O)C(NCCN(C)C)c2ccccc2)sc2c1CCCC2 (stereo not drawn)	8	-108*	28µM*	.	-6	-74%
